PubChem BioAssay (NCI)
The panel holds about 83,000 compounds, 20% with a hit somewhere; the sample as a whole holds those more often.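 Single-concentration screen, 48 h exposure, 96-well plates. Endpoint: percent growth. Below 10 = active.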 A number with no mark means an inactive call. The source made the active and inactive calls.

Key:
Test in all cases: NCI-60 one-dose screen, 48 h (100 = growth as untreated, 0 = no growth, -100 = all killed)
Conditions in all cases: 10 µM unless noted
[1] = tested on: HCT-15 colon
[2] = tested on: HT29 colon
[3] = tested on: SNB-75 CNS
[4] = tested on: SNB-19 CNS
[5] = tested on: U251 CNS
[6] = tested on: PC-3 prostate
[7] = tested on: SK-MEL-5 melanoma
[8] = tested on: UACC-62 melanoma
[9] = tested on: LOX IMVI melanoma
[10] = tested on: SK-MEL-28 melanoma

Compound	growth [1]	growth [2]	growth [3]	growth [4]	growth [5]	growth [6]	growth [7]	growth [8]	growth [9]	growth [10]
c1ccc(-c2n(Cc3ccc4ccccc4n3)cc[n+]2Cc2ccc3ccccc3n2)cc1	102%	22.8%	42.6%	8.24% (active)	14.7%	27%	-73.4% (active)	-10.3% (active)	19.5%	24.5%
COc1cc(/C=N/Nc2nc(-c3ccc(F)cc3)c(C#N)c(N3CCOCC3)n2)ccc1O	99.9%	96%	84%	92.9%	97.6%	96.4%	102%	99%	107%	99.9%
CC(=O)Oc1ccc(O)cc1	104%	87.3%	91.1%	96.2%	101%	87.1%	96.7%	86.6%	94.4%	104%
COc1ccc(C(=O)c2cc(OC)c(OC)c(OC)c2)cc1OC(=O)CCl	17%	21.6%	60.8%	31.3%	-16.9% (active)	17%	-34% (active)	45.2%	19%	60.8%
Nc1c(C(=O)Nc2ccccn2)sc2nc3c(cc12)C(=O)CCC3	28.5%	12.4%	8.84% (active)	28.2%	29.5%	37.9%	17.1%	34.9%	44.4%	56.4%
Cc1ccc(C2CC(c3ccc(Nc4nc(NCCO)nc(NCCO)n4)cc3)=NN2c2ccc(Cl)cc2)cc1 (stereo not given)	47%	30.5%	28.5%	75.5%	36.3%	33.5%	74.8%	81.2%	40.9%	48.4%
COc1cc(C2CC(c3ccc(Nc4nc(NCCO)nc(NCCO)n4)cc3)=NN2c2cc(Cl)cc(Cl)c2)cc(OC)c1OC (stereo not given)	16.3%	-47% (active)	-14.6% (active)	17.4%	-36.2% (active)	-42.1% (active)	-45.8% (active)	2.21% (active)	-60.2% (active)	-70% (active)
C/C(=N\NC(=O)c1ccncc1)c1ccc(N)cc1	103%	97.2%	88.8%	94.6%	97.7%	85.8%	98.8%	93.6%	98%	106%
CCC1=C[C@H]2CN(CCc3c([nH]c4ccccc34)[C@@](C(=O)OC)(c3cc4c(cc3OC)N(C)[C@H]3[C@@](O)(C(=O)OC)[C@H](OC(C)=O)[C@]5(CC)[C@@H]6C[C@@H]6CN6CC[C@]43[C@@H]65)C2)C1	7.44% (active)	-18.4% (active)	-3.68% (active)	21.1%	13%	29.4%	-25.5% (active)	17%	17%	58.5%
CC(=O)Oc1c2c(nc3c1c1ccccc1n3Cc1ccccc1)-c1ccccc1C2	84.9%	75.4%	75.7%	96.7%	78.7%	71.8%	83.7%	70.2%	88.1%	100%
O=[N+]([O-])c1ccc(N=Nc2c(O)c(N=Nc3cc([N+](=O)[O-])cc([N+](=O)[O-])c3O)cc(N=Nc3cc(S(=O)(=O)O)cc4cc(S(=O)(=O)O)cc(O)c34)c2O)cc1	101%	99.1%	91.1%	105%	105%	86.7%	108%	95.5%	90.1%	99%
CC1=C/C(=N\N=C2/C=C(C)CC(C)(C)C2)CC(C)(C)C1	106%	91.8%	94.9%	102%	96%	94.8%	99%	93.8%	100%	116%
COc1ccc(-c2cc(C(=O)N3N=C(c4ccc(N)cc4)CC3c3ccc(OC)cc3)c3cc(OC)ccc3n2)cc1 (stereo not given)	22.2%	26.5%	70.3%	58.1%	48.7%	42.5%	67.3%	40.4%	41.3%	64.4%
